This is part of a sample that, as a whole, favours compounds with a hit. Of some 83,000 tested, about 20% had one in any assay.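 In brief: 96-well plates, 48 h treatment, single concentration, percent growth endpoint.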 Unmarked numbers belong to inactive results. The source made the active and inactive calls. Rule for the calls: active = growth percent below 10; inactive = the rest.
The compounds below were run on U251 CNS (assay: NCI-60 one-dose screen, 48 h (100 = growth as untreated, 0 = no growth, -100 = all killed)). Conditions: 10 µM unless noted.

| SMILES | growth |
| --- | --- |
| O=C(CCN1CCCC1)Nc1ccc2c(NCCCCc3ccccc3)c3ccccc3nc2c1 | -57.8% (active) |
| CSc1nc2sc3cccc(Cl)c3n2c(=N)c1C#N | 95.6% |
| C#CCNC(=O)c1cccc2c1cc(C)n2-c1nc2c(c(NCc3ccccc3)n1)CCCC2 | -71.6% (active) |
| Cc1ccc(S(=O)(=O)NNC(=O)/C(=C\c2ccc(Cl)cc2)c2nc3ccccc3s2)cc1 | 97.5% |
| O=[N+]([O-])CC(c1ccccc1)c1c[nH]c2ccccc12 (centres undefined) | 35.7% |
| Nc1nc(Nc2ccccc2SSc2ccccc2Nc2nc(N)nc(-c3ccc(C(F)(F)F)cc3)n2)nc(-c2ccc(C(F)(F)F)cc2)n1 | 41.2% |
| CCCCCC(=O)Oc1ccc(/C(=C(\C)c2ccccc2)c2ccc(OCCN3CCCCC3)cc2)cc1 | 71.7% |
| C/C(=N\Nc1cc(C)nc2ccc(Br)cc12)c1ccc([N+](=O)[O-])cc1 | 20% |
| COc1cccc(-c2ccc3c(c2)NC(=O)/C3=C\c2ccc[nH]2)c1 | 83.5% |
| CCC(=O)Oc1ccc(/C(=C(\C)c2ccccc2)c2ccc(OCCN3CCCCC3)cc2)cc1 | 68.4% |
| COc1cc(CC(=O)c2ccc(O)c(OC)c2)ccc1O | 92.5% |
| Brc1ccc2[nH]cc(-c3cncn3CCc3ccccc3)c2c1 | 55.7% |
| CCNC(=O)Oc1ccc(/C(=C(\C)c2ccccc2)c2ccc(OCCCN(C)C)cc2)cc1 | 66.3% |
| O=C(/C=C/c1ccc(F)cc1)c1ccc(NC(=O)N2CCN(c3cc4c(cc3F)c(=O)c(C(=O)O)cn4C3CC3)CC2)cc1 | 98.9% |
